In the library only some 0.63% were active in any assay of this set; here they are far more common.
HIF act = HIF pathway transcriptional activation. U2OS HRE-luciferase reporter, luminescence; normalized: DMSO 0%, desferrioxamine 100%. activation, % at 7.5 µM (by protocol). hit rate 0.32% among 300,000;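 active = mean activation of at least 10% of the iron chelator positive control signal, with at least half of replicates also reaching 10%; inconclusive = mean and replicate majority disagree about reaching 10%; inactive = mean and most replicates under 10%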
Platelet DG rel = modulates dense granule release in human platelets; human platelet-rich plasma, SFLLRN dense granule ATP release, luminescence; inhibition, %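 (compounds screened at 7.5 µM in platelet-rich plasma)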; hit rate 0.22% among 300,000; AID 1663;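 active = mean replicate score, as percent of positive control, at or above 50; inconclusive = mean below 50 but at least one replicate at or above 50; inactive = mean and every replicate below 50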
NTR1 agonist = NTR1 (human) agonism; NTR1-U2OS beta-arrestin-GFP spot imaging, agonist mode; activation, % at 20 µM; hit rate 0.17% among 330,000; AID 493036;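 active = activation at or above 40% of the spot to cytoplasm intensity ratio, with at least 20 cells analyzed; inconclusive = wells under 20 cells, flagged as cytotoxic or low count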
Target sequence (P30989 whole entry, looked up): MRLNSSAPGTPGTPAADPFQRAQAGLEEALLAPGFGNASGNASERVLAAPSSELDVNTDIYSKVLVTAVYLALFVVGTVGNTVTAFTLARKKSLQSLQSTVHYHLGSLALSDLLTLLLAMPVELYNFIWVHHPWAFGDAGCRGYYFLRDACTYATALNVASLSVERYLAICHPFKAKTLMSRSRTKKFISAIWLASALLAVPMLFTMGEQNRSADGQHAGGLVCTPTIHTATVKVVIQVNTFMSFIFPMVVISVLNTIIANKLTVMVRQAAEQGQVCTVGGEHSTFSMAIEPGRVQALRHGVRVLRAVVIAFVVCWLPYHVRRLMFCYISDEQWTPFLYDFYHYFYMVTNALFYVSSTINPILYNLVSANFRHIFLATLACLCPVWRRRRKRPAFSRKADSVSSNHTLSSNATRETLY
Hits are given with their value; - = inactive; ? = inconclusive; . = no result shown.

SMILES | HIF act | Platelet DG rel | NTR1 agonist
O=[N+]([O-])c1ccccc1Nc1c2ccccc2nc2ccccc12 | - | - | -
O=C1CC(Sc2nnnn2-c2ccccc2)C(=O)N1c1cccc(Cl)c1 (stereo not given) | - | 55.0 | -
O=C(Nc1ccc(S(=O)(=O)Nc2ccccn2)cc1)C(F)(F)F | - | - | -
COCCn1c(-c2ccc(OC)cc2)cnc1SCC(=O)Nc1ccc(OC)cc1OC | 21.5 | - | -
CCCCCCC1CCC(c2nc(-c3ccncc3)no2)CC1 (stereo not given) | 35 | - | -
Cc1ccc(/C=C2\C(=O)ON=C2c2ccccc2)o1 | - | - | -
COc1cc(/C=C2\SC(=N)N(c3ccc4c(c3)OCO4)C2=O)cc(OC)c1O | - | - | -
CC(=O)Nc1ccc(S(=O)(=O)Nc2ccc(S(=O)(=O)Nc3nccs3)cc2)cc1 | 23 | - | -
COc1cccc(/C=N/NC(=O)CCC(=O)Nc2ccc(Br)cc2)c1 | - | - | -
CC(=O)Nc1ccc(NC(=O)CCc2ccc(C)o2)cc1 | - | - | -
O=C(c1cnn2cccnc12)N1CCN(c2ccccc2)CC1 | - | - | -
COc1ccc(C)c2sc(=NC(=O)c3cccc(N4C(=O)CCC4=O)c3)n(C)c12 | - | - | -
COc1ccc(NS(=O)(=O)c2cccc(C(=O)NCC3CCCO3)c2)cc1 (stereo not given) | - | - | -
Cc1cccc(/C(N)=N/OC(=O)CCCN2C(=O)c3ccccc3C2=O)c1 | - | - | -
CCCCCCCCNC(=O)/C(C#N)=C/c1ccc(SC)cc1 | - | - | -
Cc1ccc(C(=O)O/N=C(\N)c2ccccc2)c(Cl)c1 | - | 68.5 | -
CC(C(=O)Nc1ccc(S(=O)(=O)N2CCCC2)cc1)N(C)CC(=O)Nc1cccc(F)c1 (stereo not given) | . | . | -
COc1ccccc1N1CCN(c2ccc3ccccc3n2)CC1 | - | - | -
CCN(CC)c1ccc(/C=N/NC(=O)c2ccoc2C)c(O)c1 | 64.4 | 117.3 | -
CC(O)Cc1cn(CC(=O)N2CCN(C(=O)OC(C)(C)C)CC2)nn1 (stereo not given) | - | - | -
CC1CC(C)CN(C(=O)c2ccc(CSc3nc4ccncc4[nH]3)cc2)C1 (stereo not given) | - | - | -
COc1cc2ccccc2cc1C(=O)Nc1ccc(C)cc1 | 10.5 | - | -
CCCN(CC1CC1)C(=O)CCc1nnc(CCc2c[nH]c3ccccc23)o1 | - | - | -
COc1ccc(OC)c2sc(N(CCN(C)C)C(=O)c3ccc4ccccc4c3)nc12 | - | - | -
COc1ccc2[nH]c3c(N4CCN(Cc5ccc6c(c5)OCO6)CC4)ncnc3c2c1 | - | - | -
SMILES | HIF act | Platelet DG rel | NTR1 agonist
CNC(=O)c1[nH]cnc1C(=O)Nc1cccc(C)c1 | . | . | -
CCOC(=O)c1sc(NC(=O)c2sccc2C)cc1C | - | 61.5 | -
Cc1cc(C(=O)Nc2sc3c(c2C#N)CCC3)no1 | - | - | -
CN(C)c1ccc(/C=N/Nc2nncc3ccccc23)cc1 | - | 54 | .
Cc1noc(C(=O)Nc2sc3c(c2C#N)CCC3)c1Cl | 14 | - | -
CC(C)(C)OC(=O)NCc1ccc(CNC(=O)c2nc[nH]c2C(=O)NCc2ccccc2)cc1 | . | . | -
COc1ccc(C2N(C(=O)N3CCOCC3)CCN2S(=O)(=O)c2ccc(C)cc2)cc1 (stereo not given) | - | - | -
CC1CN(CC(=O)Nc2ccc([N+](=O)[O-])cc2Br)CC(C)O1 (stereo not given) | - | - | -
CC1CN(Cc2ccc(C#N)cc2Cl)CC(C)O1 (stereo not given) | - | - | -
Cc1cccnc1NC(=O)c1ccc2c(c1)OCCO2 | - | - | -
COc1cccc(NC(=O)C(c2ccccc2)N2CCN(c3ccccn3)CC2)c1 (stereo not given) | - | - | -
Cc1cc(C(=O)NCc2ccc(F)cc2)n(-c2ccccc2)n1 | - | - | -
O=C(NNC(=O)c1cccnc1SCc1cccc([N+](=O)[O-])c1)c1ccc(F)cc1 | - | - | -
CCc1nonc1NC(=O)c1oc2cc(C)c(Cl)cc2c1C | - | - | -
O=C1CCC(=O)N1OCCCCOc1ccccc1 | - | - | -
O=C(NNc1c2ccccc2nc2ccccc12)c1ccc(O)cc1O | - | - | -
CCNC(=S)NNC(=O)c1ccccn1 | - | - | -
Cc1ccc(/C=N/NC(=O)CN2CCN(Cc3ccccc3Cl)CC2)o1 | 143.2 | - | -
COc1cccc(/C=N/NC(=O)c2ccc3nc[nH]c3c2)c1O | - | - | -
CCOC(=O)c1[nH]cnc1C(=O)NCc1ccccc1 | - | - | -
COc1ccc(OCC(=O)NNc2c3ccccc3nc3ccccc23)cc1 | - | - | 58.1
CN(CCc1ccccn1)C(=S)Nc1cccc(S(=O)(=O)N(C)C)c1 | - | - | -
O=C(NNC(=S)Nc1ccc(Cl)c(Cl)c1)c1ccccn1 | 60 | - | -
COc1cccc(NS(=O)(=O)c2ccc3c(c2)CC(=O)N3)c1 | . | . | -
N/C(=N\OC(=O)c1ccc(Cl)cc1Cl)c1ccccn1 | - | 55.9 | -
SMILES | HIF act | Platelet DG rel | NTR1 agonist
O=C(NNC(=O)c1cccnc1SCc1cccc([N+](=O)[O-])c1)c1ccccn1 | 30 | - | -
CCOC(=O)c1sc(NC(=S)NC(=O)C23CC4CC(CC(C4)C2)C3)cc1C | - | - | -
CCC(=O)c1ccc(OCC(=O)OCC(=O)Nc2cccc(S(=O)(=O)N3CCCC3)c2)cc1 | . | . | -
COc1ccc(C2CC(=O)Oc3cc(O)cc(O)c32)cc1 (stereo not given) | - | - | -
O=C(O)c1ccc2cc(-c3ccccc3)[nH]c2c1 | 20 | - | -
O=C(O)c1ccc(-c2ccccc2)[nH]1 | - | - | -
CCN(CC)c1ccc(/C=N/NC(=O)c2cccc(S(=O)(=O)Nc3ccccc3OC)c2)c(O)c1 | 91.5 | - | -
O=C(NCCc1ccc(Cl)cc1Cl)C1=CC=CN2CCS(=O)(=O)N=C12 | . | . | -
COC(=O)CS(=O)(=O)c1ccc2c(c1)CC(=O)N2 | - | 64.4 | -
Cc1ccc(C(=O)O/N=C(\N)c2ccccn2)c(Cl)c1 | - | 75.9 | -
Cc1ccc(S(=O)(=O)N2CCCC2C(=O)O)cc1 (stereo not given) | - | 83 | -
CC(C)C[C@H](NC(=O)c1nc[nH]c1C(=O)N[C@@H](CC(C)C)C(=O)OC(C)(C)C)C(=O)OCc1ccccc1 | - | - | -
COc1ccc(N2CCN(C(=O)c3cccc(Cn4cc(Cl)cn4)c3)CC2)cc1 | - | - | -
CCN1CCN(CCCOc2ccc(-c3ccccc3)cc2)CC1 | 60 | - | -
O=C(Cc1ccccc1)Nc1nc(-c2ccc(F)c(F)c2)cs1 | - | - | -
CN1CCN(CCCOc2ccc(-c3ccccc3)cc2)CC1 | - | - | -
Cc1ccc(-n2c(SCC(=O)NCc3ccco3)nc3sc4c(c3c2=O)CC(C)(C)SC4)cc1 | - | - | -
COc1ccc(N2C(=O)CC(Sc3nnnn3-c3ccc(F)cc3)C2=O)cc1 (stereo not given) | - | - | -
CCC(=O)NNc1nc2c(C)c(C)ccc2s1 | - | - | -
Cc1cc2c(cc1C)N(C(=O)CSC1=NCCS1)C(C)(C)c1ssc(=S)c1-2 | - | - | -
COc1ccccc1N1CCN(c2ccc(-c3ccccc3)nn2)CC1 | - | 54 | -
COc1ccc(NC(=S)Nc2cc(C(F)(F)F)ccc2F)cc1 | - | - | -
